Screens from PubChem.
This is a sample that favours compounds with a hit; in the whole collection about 3.3% have one here.
697 NFkB inh – inhibitors of the PMA/ionomycin-induced NF-kB reporter in 697 B cells | 697 B-cell NF-kB luciferase reporter, 16 h | inhibition, % at 4 µM | 0.33% of 330,000 active; in the data active means inhibition above about 35%
Gli-Sufu antag – antagonists of Gli-Sufu signaling; inhibition, % at 5 µM; 0.74% of 340,000 active; AID 588413; Sufu-KO-LIGHT fibroblasts, Gli luciferase reporter luminescence;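 active means inhibition above about 55%, limit read from the data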
SMARCA2 activ – activators of SMARCA2 function; 1% of 370,000 active; MG213 cells, MMTV-luciferase reporter, dexamethasone, overnight; activation, % at 9.1 µM; AID 652017; in the data active means activation above about 7.8%
Jurkat NFkB inh – inhibitors of the PMA/ionomycin-induced NF-kB reporter in Jurkat cells; PMA/ionomycin-induced NF-kB luciferase reporter, luminescence; inhibition, % at 4 µM; 0.53% of 330,000 active; in the data active means inhibition above about 50%
esBAF inh – inhibitors of esBAF chromatin remodeling in mouse ES cells; Bmi1-luciferase knock-in reporter, 24 h; 100% = twice the neutral-well signal; reporter increase, % at 12.5 µM; 2% of 350,000 active; AID 602393; in the data active means activation above about 40%; inconclusive means no clear call, values can overlap the other calls;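 further: a rise in the Bmi1 reporter signal indicates esBAF inhibition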
A number is an active result.

How did CCOC(=O)N1CCN(C(=O)c2ccc3c(c2)sc2nc(-c4ccccc4)cn23)CC1 do in these assays?
697 NFkB inh: inactive; Gli-Sufu antag: inactive; SMARCA2 activ: inactive; Jurkat NFkB inh: inactive; esBAF inh: 79

What do the screens show for `C/C(=N/OC(=O)c1ccccc1Br)c1ccc(C)cc1`?
697 NFkB inh: inactive; Gli-Sufu antag: inactive; SMARCA2 activ: inactive; Jurkat NFkB inh: inactive; esBAF inh: 64

What do the screens show for `C[C@H](CO)N1C[C@H](C)[C@@H](CN(C)C)Oc2ccc(NC(=O)CCCN(C)C)cc2C1=O`?
esBAF inh: inactive

How did NC(=O)C1CC(=O)N(c2ccc(OCc3ccc(Cl)c(Cl)c3)cc2)C1 (stereo not given) do in these assays?
SMARCA2 activ: inactive; esBAF inh: 51

Results for O=C(C[C@@H]1CC[C@H]2[C@@H](COC[C@H](O)CN2C(=O)c2ccccn2)O1)N1CCN(c2ccccc2)CC1 ?
esBAF inh: inactive

How did COc1ccccc1NC(=O)N1C[C@H](O)COC[C@H]2O[C@H](CC(=O)NCc3ccccc3)CC[C@@H]21 do in these assays?
esBAF inh: inactive

Results for O=C1CC2(CCCC2)CC(=O)N1c1ccccc1 ?
697 NFkB inh: inactive; Gli-Sufu antag: inactive; SMARCA2 activ: inactive; Jurkat NFkB inh: inactive; esBAF inh: inactive

Results for Cc1cccc(-n2ncc3c2CCCC3NC(=O)C2(C(N)=O)CC2)c1C (stereo not given) ?
697 NFkB inh: inactive; Gli-Sufu antag: 63.2; SMARCA2 activ: inactive; Jurkat NFkB inh: inactive

What do the screens show for `CC(C)CC#Cc1ccc2c(c1)O[C@@H](CN(C)S(=O)(=O)c1cccc(F)c1)[C@@H](C)CN([C@H](C)CO)S2(=O)=O`?
esBAF inh: inactive

Results for COc1cccc(N(C(=O)CCl)C(C(=O)NCCc2ccccc2)c2cccs2)c1 (stereo not given) ?
Gli-Sufu antag: 92.8; SMARCA2 activ: inactive; esBAF inh: inactive

What do the screens show for `[O-][n+]1c2ccccc2c2n1CCN1CCOC21c1ccc(Cl)cc1` (stereo not given)?
697 NFkB inh: inactive; Gli-Sufu antag: inactive; SMARCA2 activ: inactive; Jurkat NFkB inh: inactive; esBAF inh: 60

Results for C[C@@H]1CN([C@@H](C)CO)C(=O)c2cc(NS(=O)(=O)c3ccc(F)cc3)ccc2O[C@@H](C)CCCCO[C@@H]1CN(C)C(=O)CCC(F)(F)F ?
esBAF inh: inactive

Results for Cc1cccc2c1OCC/C2=N\NC(=O)COc1ccccc1Cl ?
697 NFkB inh: inactive; Gli-Sufu antag: inactive; SMARCA2 activ: inactive; Jurkat NFkB inh: inactive; esBAF inh: 70

What do the screens show for `CCc1c(O)nc(SCC(=O)Nc2ccccc2)n(-c2ccccc2)c1=O`?
697 NFkB inh: inactive; Gli-Sufu antag: inactive; SMARCA2 activ: inactive; Jurkat NFkB inh: inactive; esBAF inh: inactive

How did O=C(Cc1c[nH]c2ccccc12)Nc1nccs1 do in these assays?
697 NFkB inh: inactive; Gli-Sufu antag: inactive; SMARCA2 activ: inactive; Jurkat NFkB inh: inactive; esBAF inh: inactive

Results for Cc1c(NCc2nc3ccccc3[nH]2)c(=O)n(-c2ccccc2)n1C ?
697 NFkB inh: inactive; Gli-Sufu antag: inactive; SMARCA2 activ: 7.8; Jurkat NFkB inh: inactive; esBAF inh: inactive

What do the screens show for `Cc1nc(NC(=S)NC(=O)c2ccccc2)sc1C`?
697 NFkB inh: inactive; Gli-Sufu antag: inactive; SMARCA2 activ: inactive; Jurkat NFkB inh: inactive; esBAF inh: 45

Results for CCOC(=O)c1ccc[n+]([O-])c1 ?
Gli-Sufu antag: inactive; SMARCA2 activ: inactive; esBAF inh: inactive

What do the screens show for `COc1ccc(/C(N)=N/OC(=O)C2CCCCC2)cc1OC`?
697 NFkB inh: inactive; Gli-Sufu antag: inactive; SMARCA2 activ: inactive; Jurkat NFkB inh: inactive; esBAF inh: 51.3

Results for COc1cccc(C(=O)Nc2cccc(C(C)=O)c2)c1 ?
697 NFkB inh: inactive; Gli-Sufu antag: inactive; SMARCA2 activ: inactive; Jurkat NFkB inh: inactive; esBAF inh: 52

What do the screens show for `CCCCc1ccc(-c2ccc(Br)cc2)nc1`?
697 NFkB inh: inactive; Gli-Sufu antag: inactive; SMARCA2 activ: inactive; Jurkat NFkB inh: inactive; esBAF inh: inactive

Results for COc1ccccc1C1CC(=O)NC(SCC(=O)Nc2ccccc2)=C1C#N (stereo not given) ?
697 NFkB inh: inactive; Gli-Sufu antag: inactive; SMARCA2 activ: inactive; Jurkat NFkB inh: inactive; esBAF inh: inactive

Results for COc1cccc(CNC(=O)C[C@@H]2C=C[C@H](NS(=O)(=O)c3ccccc3OC)[C@H](CO)O2)c1 ?
esBAF inh: inactive

Results for O=C(NC1CCCC1)c1cc(-c2ccc(Cl)cc2)on1 ?
697 NFkB inh: inactive; Gli-Sufu antag: inactive; SMARCA2 activ: inactive; Jurkat NFkB inh: inactive; esBAF inh: 43.8

What do the screens show for `CC(C)NC(=O)Nc1ccc2c(c1)C(=O)N([C@H](C)CO)C[C@@H](C)[C@H](CN(C)Cc1ccccc1)O2`?
esBAF inh: inactive

How did Cc1noc(C)c1NC(=O)Nc1ccc2c(c1)C(=O)N([C@H](C)CO)C[C@H](C)[C@@H](CN(C)C(=O)Nc1ccc(F)cc1)O2 do in these assays?
esBAF inh: inactive

How did CO[C@H]1CN(C)C(=O)c2cc(NC(=O)Nc3ccccc3)ccc2OC[C@@H](C)N(C(C)=O)C[C@H]1C do in these assays?
esBAF inh: inactive

What do the screens show for `Cc1nn(-c2ccccc2)c(C)c1C(=O)OCC(=O)Nc1ccccc1`?
697 NFkB inh: inactive; Gli-Sufu antag: inactive; SMARCA2 activ: inactive; Jurkat NFkB inh: inactive; esBAF inh: 56

How did COc1ccc(OCc2cc(C(=O)N(C)C3CCOCC3)no2)c2ccccc12 do in these assays?
697 NFkB inh: inactive; Gli-Sufu antag: inactive; SMARCA2 activ: inactive; Jurkat NFkB inh: inactive; esBAF inh: inactive

How did COc1ccc(Cc2nc3ccc(C(=O)N4C[C@@H](C)O[C@@H](C)C4)cc3o2)cc1OC do in these assays?
697 NFkB inh: inactive; Gli-Sufu antag: inactive; SMARCA2 activ: inactive; Jurkat NFkB inh: inactive; esBAF inh: 69

Results for CO[C@H]1CN(C)C(=O)c2cc(NC(=O)C3CC3)ccc2OC[C@@H](C)N(Cc2ccncc2)C[C@H]1C ?
esBAF inh: inactive

What do the screens show for `Cc1ccc(S(=O)(=O)N(C)C[C@@H]2OCCCC[C@@H](C)Oc3ccc(NC(=O)NC(C)C)cc3C(=O)N([C@H](C)CO)C[C@H]2C)cc1`?
esBAF inh: inactive

What do the screens show for `Cc1c(OCc2ccccc2)c(=O)ccn1Cc1ccccc1`?
697 NFkB inh: inactive; Gli-Sufu antag: inactive; SMARCA2 activ: inactive; Jurkat NFkB inh: inactive; esBAF inh: 56

How did CCCNC(=O)N[C@@H]1C=C[C@H](CC(=O)NC2CCC2)O[C@@H]1CO do in these assays?
esBAF inh: inactive

Results for Cc1ccc(O)c(NC(=O)c2noc3c2CCCCC3)c1 ?
697 NFkB inh: inactive; Gli-Sufu antag: inactive; SMARCA2 activ: inactive; Jurkat NFkB inh: inactive; esBAF inh: 51

Results for CC(=O)c1sc2nc(-c3cccs3)ccc2c1N ?
697 NFkB inh: inactive; Gli-Sufu antag: inactive; SMARCA2 activ: inactive; Jurkat NFkB inh: inactive; esBAF inh: 65
